Tests used:
Assay in all cases: protein domain microarray probed with biotinylated miRNA; Domain array: 20 mM Tris-HCl pH 7.4, 200 mM KCl, 0.2 mM EDTA, 0.05% NP40, 2 ug/ul heparin, overnight 4 C. ORF array: PBS pH 7.0 with RNase inhibitor, 100 ng RNA; high values mean tight binding
Conditions in all cases: ssRNA
RBM5 = target: T1, RBM5 (Homo sapiens, UniProt P52756)
T1 sequence: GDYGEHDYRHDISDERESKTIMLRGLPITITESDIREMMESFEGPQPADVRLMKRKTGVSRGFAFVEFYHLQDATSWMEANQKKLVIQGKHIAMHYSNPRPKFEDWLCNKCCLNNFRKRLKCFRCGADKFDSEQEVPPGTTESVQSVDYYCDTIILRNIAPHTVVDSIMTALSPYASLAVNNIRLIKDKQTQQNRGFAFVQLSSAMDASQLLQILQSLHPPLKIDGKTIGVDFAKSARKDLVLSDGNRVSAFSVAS

RKHD4(1-2) = target: T2, RKHD4(1-2) (Homo sapiens, UniProt A1L020)
T2 sequence: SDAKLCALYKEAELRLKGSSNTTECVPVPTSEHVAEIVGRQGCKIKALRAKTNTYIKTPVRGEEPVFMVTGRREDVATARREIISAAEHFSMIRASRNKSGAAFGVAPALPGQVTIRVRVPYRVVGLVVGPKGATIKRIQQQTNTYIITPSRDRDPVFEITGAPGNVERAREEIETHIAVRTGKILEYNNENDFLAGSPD

SRP46 = target: T3, SRP46 (Homo sapiens, UniProt Q9BRL6)
T3 sequence: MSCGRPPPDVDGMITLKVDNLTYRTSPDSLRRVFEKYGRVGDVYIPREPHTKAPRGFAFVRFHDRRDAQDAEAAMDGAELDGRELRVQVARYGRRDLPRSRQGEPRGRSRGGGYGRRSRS

PRPF8 = PRPF8 (Homo sapiens, UniProt Q6P2Q9)
Sequence of PRPF8 (Q6P2Q9 965-1100): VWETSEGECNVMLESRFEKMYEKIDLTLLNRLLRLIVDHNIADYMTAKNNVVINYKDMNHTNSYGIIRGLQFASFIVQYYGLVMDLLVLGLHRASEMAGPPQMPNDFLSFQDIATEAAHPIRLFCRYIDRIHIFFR

PPIE = PPIE (Homo sapiens, UniProt Q9UNP9)
Sequence of PPIE (Q9UNP9 1-110): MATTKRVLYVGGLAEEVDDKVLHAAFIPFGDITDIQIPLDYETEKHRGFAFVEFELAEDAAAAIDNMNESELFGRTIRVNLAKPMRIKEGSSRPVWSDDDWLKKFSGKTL

ADAD1 = ADAD1 (Homo sapiens, UniProt Q96M93)
Sequence of ADAD1 (Q96M93 77-182): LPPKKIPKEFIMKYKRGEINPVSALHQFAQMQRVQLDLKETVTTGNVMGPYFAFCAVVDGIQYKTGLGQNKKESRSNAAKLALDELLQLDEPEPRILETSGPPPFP

RBMXL2 = RBMXL2 (Homo sapiens, UniProt O75526)
Sequence of RBMXL2 (O75526 1-110): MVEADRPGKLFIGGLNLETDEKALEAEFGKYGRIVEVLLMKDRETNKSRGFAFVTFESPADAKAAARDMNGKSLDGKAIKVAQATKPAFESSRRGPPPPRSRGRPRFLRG

ANKHD1 = target: T4, ANKHD1 (Homo sapiens, UniProt Q8IWZ3)
T4 sequence: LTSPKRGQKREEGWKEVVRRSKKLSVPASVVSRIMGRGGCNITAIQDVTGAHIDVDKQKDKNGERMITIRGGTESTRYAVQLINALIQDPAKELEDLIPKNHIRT

RBM34 = target: T5, RBM34 (Homo sapiens, UniProt P42696)
T5 sequence: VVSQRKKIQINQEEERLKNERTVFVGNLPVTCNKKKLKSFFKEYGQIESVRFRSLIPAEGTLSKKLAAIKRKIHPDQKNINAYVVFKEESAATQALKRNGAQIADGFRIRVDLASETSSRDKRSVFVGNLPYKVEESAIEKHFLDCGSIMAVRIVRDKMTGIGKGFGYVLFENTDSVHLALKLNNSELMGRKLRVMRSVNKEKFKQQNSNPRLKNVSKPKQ

SF3B4 = SF3B4 (Homo sapiens, UniProt Q15427)
Sequence of SF3B4 (Q15427 1-200): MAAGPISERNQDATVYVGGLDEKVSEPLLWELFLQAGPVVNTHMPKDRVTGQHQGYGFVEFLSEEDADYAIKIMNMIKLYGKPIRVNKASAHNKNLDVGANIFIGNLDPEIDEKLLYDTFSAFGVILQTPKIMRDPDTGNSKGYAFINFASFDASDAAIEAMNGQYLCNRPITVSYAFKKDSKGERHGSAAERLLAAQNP

SFRS15 = target: T6, SFRS15 (Homo sapiens, UniProt O95104)
T6 sequence: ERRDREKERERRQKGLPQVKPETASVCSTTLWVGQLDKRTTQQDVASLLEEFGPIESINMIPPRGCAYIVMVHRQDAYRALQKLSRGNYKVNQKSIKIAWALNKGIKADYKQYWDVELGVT

RBMY1D / RBMY1E = RBMY1D / RBMY1E (Homo sapiens, UniProt P0DJD3)
Sequence of RBMY1D / RBMY1E (P0DJD3 1-110): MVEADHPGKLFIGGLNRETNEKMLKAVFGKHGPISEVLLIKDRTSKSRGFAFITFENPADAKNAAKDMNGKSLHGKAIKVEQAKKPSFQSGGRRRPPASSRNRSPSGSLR

SF2 = SF2 (Homo sapiens, UniProt Q07955)
Sequence of SF2 (Q07955 1-220): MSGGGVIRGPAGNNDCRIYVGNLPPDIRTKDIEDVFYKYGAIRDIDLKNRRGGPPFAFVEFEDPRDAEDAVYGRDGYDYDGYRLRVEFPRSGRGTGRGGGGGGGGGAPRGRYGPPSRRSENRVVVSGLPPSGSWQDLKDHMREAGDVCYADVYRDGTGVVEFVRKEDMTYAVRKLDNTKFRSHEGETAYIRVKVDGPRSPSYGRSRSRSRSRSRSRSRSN

PTBP2 = PTBP2 (Homo sapiens, UniProt Q9UKA9)
Sequence of PTBP2 (Q9UKA9 40-531): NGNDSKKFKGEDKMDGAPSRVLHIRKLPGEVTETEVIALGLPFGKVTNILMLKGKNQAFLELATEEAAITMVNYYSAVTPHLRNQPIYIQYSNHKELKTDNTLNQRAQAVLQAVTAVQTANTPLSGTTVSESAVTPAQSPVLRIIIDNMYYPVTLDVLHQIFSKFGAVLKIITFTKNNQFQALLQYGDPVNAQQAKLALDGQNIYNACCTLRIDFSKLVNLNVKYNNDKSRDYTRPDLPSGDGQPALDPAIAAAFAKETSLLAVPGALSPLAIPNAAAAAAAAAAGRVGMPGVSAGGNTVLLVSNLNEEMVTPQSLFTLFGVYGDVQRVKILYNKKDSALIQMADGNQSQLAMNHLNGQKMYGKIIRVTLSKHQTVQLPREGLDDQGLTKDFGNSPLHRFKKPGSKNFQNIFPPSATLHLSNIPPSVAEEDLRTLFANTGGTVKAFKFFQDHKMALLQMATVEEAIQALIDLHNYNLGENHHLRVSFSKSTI

SR140 = SR140 (Homo sapiens, UniProt O15042)
Sequence of SR140 (O15042 250-375): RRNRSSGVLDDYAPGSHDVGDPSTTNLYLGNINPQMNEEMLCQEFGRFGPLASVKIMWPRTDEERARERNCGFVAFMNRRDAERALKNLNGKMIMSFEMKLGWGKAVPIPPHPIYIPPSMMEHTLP

RBM22 = target: T7, RBM22 (Homo sapiens, UniProt Q9NW64)
T7 sequence: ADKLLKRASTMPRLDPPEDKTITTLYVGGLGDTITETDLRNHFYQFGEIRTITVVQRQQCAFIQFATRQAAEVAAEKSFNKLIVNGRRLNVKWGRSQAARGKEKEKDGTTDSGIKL

RBPMS2 = RBPMS2 (Homo sapiens, UniProt Q6ZRY4)
Sequence of RBPMS2 (Q6ZRY4 10-130): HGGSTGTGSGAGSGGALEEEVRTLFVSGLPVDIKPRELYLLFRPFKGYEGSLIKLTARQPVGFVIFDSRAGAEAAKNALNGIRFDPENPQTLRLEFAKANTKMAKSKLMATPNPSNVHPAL

SFRS3 = target: T8, SFRS3 (Homo sapiens, UniProt P84103)
T8 sequence: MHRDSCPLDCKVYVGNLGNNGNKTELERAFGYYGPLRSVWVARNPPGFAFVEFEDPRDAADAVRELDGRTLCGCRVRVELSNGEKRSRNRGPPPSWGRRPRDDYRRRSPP

TRSPAP1 = target: T9, TRSPAP1 (Homo sapiens, UniProt Q9NX07)
T9 sequence: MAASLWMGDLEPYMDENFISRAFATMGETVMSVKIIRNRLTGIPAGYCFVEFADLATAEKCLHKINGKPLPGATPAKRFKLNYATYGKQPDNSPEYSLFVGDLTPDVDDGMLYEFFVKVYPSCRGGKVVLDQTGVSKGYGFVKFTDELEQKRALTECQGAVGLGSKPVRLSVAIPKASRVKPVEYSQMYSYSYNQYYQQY

SFRS5 = target: T10, SFRS5 (Homo sapiens, UniProt Q13243)
T10 sequence: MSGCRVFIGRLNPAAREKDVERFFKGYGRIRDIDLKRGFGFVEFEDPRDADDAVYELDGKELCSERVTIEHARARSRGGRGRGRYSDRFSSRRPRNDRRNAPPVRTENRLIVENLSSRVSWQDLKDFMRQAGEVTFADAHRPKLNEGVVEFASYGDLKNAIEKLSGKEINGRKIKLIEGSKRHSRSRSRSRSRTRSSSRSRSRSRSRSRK

Sequence UGAGGUAGUAGGUUGUAUAGUU has a binding signal (RBM5) of 356 ± 13.4 fluorescence intensity, a binding signal (RKHD4(1-2)) of 1130 ± 28.7 fluorescence intensity and a binding signal (SRP46) of 208 ± 90.3 fluorescence intensity. For the same sequence, the binding signal (PRPF8) was 25.3 ± 8.73 fluorescence intensity, the binding signal (PPIE) was 232 ± 2.04 fluorescence intensity and the binding signal (ADAD1) was 23.1 ± 6.46 fluorescence intensity. For the same sequence, the binding signal (RBMXL2) was 867 ± 9.01 fluorescence intensity, the binding signal (ANKHD1) was 21.6 ± 2.06 fluorescence intensity and the binding signal (RBM34) was 40.9 ± 12.8 fluorescence intensity. It also gave a binding signal (SF3B4) of 346 ± 11.8 fluorescence intensity, a binding signal (SFRS15) of 46.2 ± 1.86 fluorescence intensity and a binding signal (RBMY1D / RBMY1E) of 892 ± 33.6 fluorescence intensity. For the same sequence, the binding signal (SF2) was 70.4 ± 4.98 fluorescence intensity, the binding signal (PTBP2) was 49.5 ± 9.89 fluorescence intensity and the binding signal (SR140) was 32 ± 0.467 fluorescence intensity. The binding signal (RBM22) was 25.7 ± 2.21 fluorescence intensity, the binding signal (RBPMS2) was 118 ± 2.62 fluorescence intensity and the binding signal (SFRS3) was 37.7 ± 9.2 fluorescence intensity. The binding signal (TRSPAP1) was 79.2 ± 10.3 fluorescence intensity.

CAGUGCAAUGAUGAAAGGGCAU showed a binding signal (RBM5) of 593 ± 12.6 fluorescence intensity, a binding signal (RKHD4(1-2)) of 1280 ± 81.8 fluorescence intensity and a binding signal (SRP46) of 797 ± 34.1 fluorescence intensity. It also gave a binding signal (PRPF8) of 31.6 ± 16.2 fluorescence intensity, a binding signal (PPIE) of 451 ± 19.3 fluorescence intensity and a binding signal (ADAD1) of 44.5 ± 2.96 fluorescence intensity. It also gave a binding signal (SFRS5) of 151 ± 10.5 fluorescence intensity, a binding signal (RBMXL2) of 1800 ± 20.8 fluorescence intensity and a binding signal (ANKHD1) of 27.3 ± 0.926 fluorescence intensity. For the same sequence, the binding signal (RBM34) was 102 ± 9.41 fluorescence intensity, the binding signal (SF3B4) was 1680 ± 98.9 fluorescence intensity and the binding signal (SFRS15) was 141 ± 12.5 fluorescence intensity. The binding signal (RBMY1D / RBMY1E) was 1280 ± 58.5 fluorescence intensity, the binding signal (SF2) was 702.4 ± 1.9 fluorescence intensity and the binding signal (PTBP2) was 55.4 ± 5.87 fluorescence intensity. It also gave a binding signal (SR140) of 43.9 ± 3.02 fluorescence intensity, a binding signal (RBM22) of 52.6 ± 1.44 fluorescence intensity and a binding signal (RBPMS2) of 1650 ± 53.9 fluorescence intensity. For the same sequence, the binding signal (SFRS3) was 219 ± 8.61 fluorescence intensity and the binding signal (TRSPAP1) was 84.1 ± 10.6 fluorescence intensity.

In the case of UGAGGUAGUAGGUUGUGUGGUU, the binding signal (RBM5) is reported as 858 ± 19.2 fluorescence intensity, the binding signal (RKHD4(1-2)) is reported as 1430 ± 37.1 fluorescence intensity and the binding signal (SRP46) is reported as 1046 ± 4.09 fluorescence intensity. The binding signal (PPIE) was 1030 ± 108 fluorescence intensity, the binding signal (ADAD1) was 157 ± 3.28 fluorescence intensity and the binding signal (SFRS5) was 215 ± 3.13 fluorescence intensity. It also gave a binding signal (RBMXL2) of 1610 ± 44.5 fluorescence intensity, a binding signal (ANKHD1) of 101 ± 1.94 fluorescence intensity and a binding signal (RBM34) of 228 ± 3.75 fluorescence intensity. For the same sequence, the binding signal (SF3B4) was 1290 ± 27 fluorescence intensity, the binding signal (SFRS15) was 289 ± 27.3 fluorescence intensity and the binding signal (RBMY1D / RBMY1E) was 1420 ± 19.5 fluorescence intensity. It also gave a binding signal (SF2) of 895.8 ± 6.29 fluorescence intensity, a binding signal (PTBP2) of 166 ± 17.3 fluorescence intensity and a binding signal (SR140) of 149 ± 8.63 fluorescence intensity. It also gave a binding signal (RBM22) of 126 ± 31.8 fluorescence intensity, a binding signal (RBPMS2) of 515 ± 10.3 fluorescence intensity and a binding signal (SFRS3) of 276 ± 12.7 fluorescence intensity. The binding signal (TRSPAP1) was 332 ± 22.4 fluorescence intensity.

With UAGCUUAUCAGACUGAUGUUGA the binding signal (RBM5) was 21.2 ± 2.33 fluorescence intensity, the binding signal (RKHD4(1-2)) was 932 ± 115 fluorescence intensity and the binding signal (SRP46) was 41.5 ± 2.43 fluorescence intensity. The binding signal (PPIE) was 91.8 ± 5.98 fluorescence intensity, the binding signal (RBMXL2) was 826.37 ± 0.587 fluorescence intensity and the binding signal (SF3B4) was 700 ± 28.6 fluorescence intensity. The binding signal (SFRS15) was 22.3 ± 2.16 fluorescence intensity, the binding signal (RBMY1D / RBMY1E) was 817.2 ± 6.26 fluorescence intensity and the binding signal (SF2) was 126 ± 12.9 fluorescence intensity. It also gave a binding signal (PTBP2) of 23.2 ± 6.02 fluorescence intensity, a binding signal (SR140) of 21.9 ± 3.08 fluorescence intensity and a binding signal (RBPMS2) of 37.6 ± 9.28 fluorescence intensity. For the same sequence, the binding signal (SFRS3) was 34.7 ± 4.07 fluorescence intensity and the binding signal (TRSPAP1) was 45.5 ± 1.42 fluorescence intensity.

In the case of AGAGGUAGUAGGUUGCAUAGUU, the binding signal (RBM5) is reported as 1310 ± 32.6 fluorescence intensity, the binding signal (RKHD4(1-2)) is reported as 1980 ± 164 fluorescence intensity and the binding signal (SRP46) is reported as 1390 ± 35.5 fluorescence intensity. For the same sequence, the binding signal (PPIE) was 817 ± 64.4 fluorescence intensity, the binding signal (ADAD1) was 65 ± 1.55 fluorescence intensity and the binding signal (SFRS5) was 151 ± 12.7 fluorescence intensity. The binding signal (RBMXL2) was 2569 ± 8.99 fluorescence intensity, the binding signal (ANKHD1) was 37.7 ± 0.622 fluorescence intensity and the binding signal (RBM34) was 148 ± 10.7 fluorescence intensity. The binding signal (SF3B4) was 1440 ± 72.2 fluorescence intensity, the binding signal (SFRS15) was 153 ± 14.1 fluorescence intensity and the binding signal (RBMY1D / RBMY1E) was 2080 ± 121 fluorescence intensity. For the same sequence, the binding signal (SF2) was 925 ± 29.4 fluorescence intensity, the binding signal (PTBP2) was 96.6 ± 13.3 fluorescence intensity and the binding signal (SR140) was 142.1 ± 1.25 fluorescence intensity. For the same sequence, the binding signal (RBM22) was 71.81 ± 0.233 fluorescence intensity, the binding signal (RBPMS2) was 1780 ± 12.1 fluorescence intensity and the binding signal (SFRS3) was 324.4 ± 0.806 fluorescence intensity. It also gave a binding signal (TRSPAP1) of 351 ± 8.57 fluorescence intensity.

Sequence UGAGGUAGUAGGUUGUAUGGUU has a binding signal (RBM5) of 930 ± 19.2 fluorescence intensity, a binding signal (RKHD4(1-2)) of 1640 ± 102 fluorescence intensity and a binding signal (SRP46) of 1040 ± 52.8 fluorescence intensity. For the same sequence, the binding signal (PRPF8) was 22 ± 1.98 fluorescence intensity, the binding signal (PPIE) was 958 ± 40.9 fluorescence intensity and the binding signal (ADAD1) was 97.885 ± 0.0354 fluorescence intensity. For the same sequence, the binding signal (SFRS5) was 155 ± 8.02 fluorescence intensity, the binding signal (RBMXL2) was 1440 ± 338 fluorescence intensity and the binding signal (ANKHD1) was 53.6 ± 1.31 fluorescence intensity. It also gave a binding signal (RBM34) of 153 ± 25.5 fluorescence intensity, a binding signal (SF3B4) of 638.1 ± 5.52 fluorescence intensity and a binding signal (SFRS15) of 154.2 ± 0.983 fluorescence intensity. For the same sequence, the binding signal (RBMY1D / RBMY1E) was 1480 ± 96.8 fluorescence intensity, the binding signal (SF2) was 700 ± 28 fluorescence intensity and the binding signal (PTBP2) was 147 ± 8.05 fluorescence intensity. The binding signal (SR140) was 80.2 ± 12.3 fluorescence intensity, the binding signal (RBM22) was 113.1 ± 0.177 fluorescence intensity and the binding signal (RBPMS2) was 434 ± 21.2 fluorescence intensity. The binding signal (SFRS3) was 235 ± 17.9 fluorescence intensity and the binding signal (TRSPAP1) was 269 ± 24.3 fluorescence intensity.
